The campaign covered roughly 5,500 compounds. About 2,000 (36%) were called active. Inconclusive results (about 18%) are left out. The list shows a part of the results. A number with no mark means an inactive call. Rule as the data show it: active = normalized growth mostly below about 0.91 (no sharp cut-off); inconclusive = no clear call, values can overlap the other calls; inactive = mostly above about 0.92.
Assay: chemical genetic growth profiling, strain panel (AID 1159580);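 also: tested at 20 µM; growth read once vehicle control cultures reached saturation at 30 °C; 1 = growth at the plate median or of vehicle wells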
Conditions: S. cerevisiae deletion strains, growth OD

Work on `O=c1cc(-c2ccccc2)oc2cccc(O)c12` yielded a normalized growth (locus YAL021C, strain ccr4, stronger effect = lower value) of 0.95, a normalized growth (locus YAL026C, strain drs2, stronger effect = lower value) of 0.93 and a normalized growth (locus YAL030W, strain snc1, stronger effect = lower value) of 0.972. For the same molecule, the normalized growth (locus YBL061C, strain skt5, stronger effect = lower value) was 0.938, the normalized growth (locus YBR009C, strain hhf1, stronger effect = lower value) was 0.969 and the normalized growth (locus YBR023C, strain chs3, stronger effect = lower value) was 0.892 (active). The normalized growth (locus YBR171W, strain sec66, stronger effect = lower value) was 0.952, the normalized growth (locus YBR231C, strain swc5, stronger effect = lower value) was 0.943 and the normalized growth (locus YBR279W, strain paf1, stronger effect = lower value) was 0.931 (active). For the same molecule, the normalized growth (locus YCL011C, strain gbp2, stronger effect = lower value) was 0.967, the normalized growth (locus YCL016C, strain dcc1, stronger effect = lower value) was 0.938 and the normalized growth (locus YCL061C, strain MRC1, stronger effect = lower value) was 0.969. The normalized growth (locus YCL069W, strain vba3, stronger effect = lower value) was 0.959, the normalized growth (locus YCR088W, strain abp1, stronger effect = lower value) was 0.972 and the normalized growth (locus YDL005C, strain med2, stronger effect = lower value) was 0.994. It also gave a normalized growth (locus YDL040C, strain nat1, stronger effect = lower value) of 0.961, a normalized growth (locus YDR001C, strain nth1, stronger effect = lower value) of 0.961 and a normalized growth (locus YDR069C, strain doa4, stronger effect = lower value) of 0.985. For the same molecule, the normalized growth (locus YDR137W, strain rgp1, stronger effect = lower value) was 0.716 (active), the normalized growth (locus YDR159W, strain sac3, stronger effect = lower value) was 1.03 and the normalized growth (locus YDR195W, strain ref2) was 1.37 [resistant] (active). The normalized growth (locus YDR297W, strain sur2, stronger effect = lower value) was 0.977, the normalized growth (locus YDR334W, strain swr1, stronger effect = lower value) was 0.964 and the normalized growth (locus YDR335W, strain msn5, stronger effect = lower value) was 0.968. The normalized growth (locus YDR392W, strain spt3, stronger effect = lower value) was 0.605 (active), the normalized growth (locus YEL003W, strain gim4, stronger effect = lower value) was 0.981 and the normalized growth (locus YEL037C, strain rad23, stronger effect = lower value) was 0.959. For the same molecule, the normalized growth (locus YEL061C, strain CIN8 (second series), stronger effect = lower value) was 0.963, the normalized growth (locus YER015W, strain faa2, stronger effect = lower value) was 0.969 and the normalized growth (locus YER016W, strain bim1, stronger effect = lower value) was 0.974. For the same molecule, the normalized growth (locus YER111C, strain swi4, stronger effect = lower value) was 0.985, the normalized growth (locus YER155C, strain BEM2 (second series), stronger effect = lower value) was 0.506 (active) and the normalized growth (locus YFR010W, strain ubp6, stronger effect = lower value) was 0.959. The normalized growth (locus YGL167C, strain pmr1, stronger effect = lower value) was 0.969, the normalized growth (locus YGL173C, strain kem1, stronger effect = lower value) was 0.946 and the normalized growth (locus YGL227W, strain vid30, stronger effect = lower value) was 0.977. For the same molecule, the normalized growth (locus YGL240W, strain doc1, stronger effect = lower value) was 0.924, the normalized growth (locus YGL253W, strain hxk2, stronger effect = lower value) was 0.859 (active) and the normalized growth (locus YHR013C, strain ard1, stronger effect = lower value) was 0.897. The normalized growth (locus YHR027C, strain rpn1, stronger effect = lower value) was 0.98, the normalized growth (locus YHR030C, strain SLT2, stronger effect = lower value) was 1.02 and the normalized growth (locus YHR079C, strain IRE1, stronger effect = lower value) was 0.992. For the same molecule, the normalized growth (locus YHR142W, strain chs7, stronger effect = lower value) was 0.765 (active), the normalized growth (locus YJL092W, strain hpr5, stronger effect = lower value) was 0.975 and the normalized growth (locus YJL095W, strain BCK1 (second series), stronger effect = lower value) was 0.971. For the same molecule, the normalized growth (locus YJL095W, strain BCK1, stronger effect = lower value) was 0.995, the normalized growth (locus YJL115W, strain asf1, stronger effect = lower value) was 0.979 and the normalized growth (locus YJL129C, strain trk1, stronger effect = lower value) was 0.912. For the same molecule, the normalized growth (locus YJL154C, strain vps35, stronger effect = lower value) was 0.981, the normalized growth (locus YJL164C, strain tpk1, stronger effect = lower value) was 0.902 (active) and the normalized growth (locus YJL166W, strain qcr8, stronger effect = lower value) was 0.908. For the same molecule, the normalized growth (locus YJL187C, strain SWE1, stronger effect = lower value) was 0.966, the normalized growth (locus YJR066W, strain TOR1, stronger effect = lower value) was 0.923 and the normalized growth (locus YKL160W, strain elf1, stronger effect = lower value) was 0.872 (active). It also gave a normalized growth (locus YKR026C, strain gcn3, stronger effect = lower value) of 0.969, a normalized growth (locus YKR091W, strain srl3, stronger effect = lower value) of 0.985 and a normalized growth (locus YLL001W, strain dnm1, stronger effect = lower value) of 0.939. It also gave a normalized growth (locus YLL026W, stronger effect = lower value) of 0.972, a normalized growth (locus YLL041C, strain sdh2, stronger effect = lower value) of 0.97 and a normalized growth (locus YLR027C, strain aat2, stronger effect = lower value) of 0.934. The normalized growth (locus YLR113W, strain HOG1, stronger effect = lower value) was 1.03, the normalized growth (locus YLR221C, strain rsa3, stronger effect = lower value) was 0.883 (active) and the normalized growth (locus YLR258W, strain gsy2, stronger effect = lower value) was 0.961. The normalized growth (locus YLR262C, strain YPT6 (second series), stronger effect = lower value) was 0.78 (active), the normalized growth (locus YLR320W, strain mms22, stronger effect = lower value) was 0.774 (active) and the normalized growth (locus YLR342W, strain FKS1, stronger effect = lower value) was 0.984. It also gave a normalized growth (locus YLR357W, strain rsc2, stronger effect = lower value) of 1.01, a normalized growth (locus YLR370C, strain arc18, stronger effect = lower value) of 0.964 and a normalized growth (locus YLR384C, strain iki3, stronger effect = lower value) of 0.976. For the same molecule, the normalized growth (locus YML120C, strain ndi1, stronger effect = lower value) was 0.917, the normalized growth (locus YMR058W, strain fet3, stronger effect = lower value) was 0.888 (active) and the normalized growth (locus YMR125W, strain sto1, stronger effect = lower value) was 1. It also gave a normalized growth (locus YMR129W, stronger effect = lower value) of 0.979, a normalized growth (locus YMR205C, strain PFK2, stronger effect = lower value) of 0.972 and a normalized growth (locus YMR231W, strain pep5, stronger effect = lower value) of 0.986. For the same molecule, the normalized growth (locus YNL071W, strain lat1, stronger effect = lower value) was 0.62 (active), the normalized growth (locus YNL183C, strain NPR1, stronger effect = lower value) was 0.943 and the normalized growth (locus YNL209W, strain ssb2, stronger effect = lower value) was 0.978. For the same molecule, the normalized growth (locus YNL248C, strain rpa49, stronger effect = lower value) was 0.755 (active), the normalized growth (locus YNL322C, strain KRE1 (second series), stronger effect = lower value) was 0.996 and the normalized growth (locus YNR049C, strain mso1, stronger effect = lower value) was 0.965. It also gave a normalized growth (locus YOR001W, strain rrp6, stronger effect = lower value) of 0.911, a normalized growth (locus YOR070C, strain gyp1, stronger effect = lower value) of 0.937 and a normalized growth (locus YOR080W, strain dia2, stronger effect = lower value) of 0.982. For the same molecule, the normalized growth (locus YOR083W, strain WHI5, stronger effect = lower value) was 0.886 (active), the normalized growth (locus YOR106W, strain vam3, stronger effect = lower value) was 0.923 and the normalized growth (locus YOR231W, strain MKK1, stronger effect = lower value) was 1.01. For the same molecule, the normalized growth (locus YOR265W, strain rbl2, stronger effect = lower value) was 0.954, the normalized growth (locus YOR270C, strain vph1, stronger effect = lower value) was 0.66 (active) and the normalized growth (locus YOR290C, strain snf2, stronger effect = lower value) was 0.873. For the same molecule, the normalized growth (locus YPL051W, strain arl3, stronger effect = lower value) was 0.853 (active), the normalized growth (locus YPL078C, strain atp4, stronger effect = lower value) was 0.807 (active) and the normalized growth (locus YPL106C, strain sse1, stronger effect = lower value) was 0.973. It also gave a normalized growth (locus YPL240C, strain hsp82, stronger effect = lower value) of 0.974 and a normalized growth (locus YPL256C, strain CLN2, stronger effect = lower value) of 1.05.
